Among all 410,000 compounds or so, about 18,000 (4.4%) were called active. Not shown: some 7% with an inconclusive outcome. Cut-off read from the data, not from the text of the source: active = activity change below about -60%; inconclusive = no clear call, values can overlap the other calls; inactive = above about -39%. What follows is part of a selection rich in actives, with near analogues and random picks from the rest.
Assay: qHTS Assay for inhibitors of the human cytomegalovirus (HCMV)
Settings: HFF cells, HCMV-luciferase reporter, 72 h; at 57.5 µM; stronger effect = lower value
In short: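 HFF cells seeded 16 h at 37C, treated with compounds, infected with luciferase-reporter HCMV at MOI 1 PFU/cell; luciferase read at 72 h post infection, normalized to buffer-only and Salinomycin controls.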
% is set by controls: 0 for no effect and ±100 for the full control effect.

SMILES | activity change, negative = inhibition
COc1ccc(CC(=O)Nc2ccc3c(c2)CCC3)cc1S(=O)(=O)N1CCOCC1 | -10.6% (inactive)
CCCN(CC(=O)Nc1ccccc1C)C(=O)c1cc(=O)[nH]c2ccccc12 | 42.9% (inactive)
Cc1ccc(OC(=O)CSc2nnc(-c3cccs3)o2)cc1 | 3.01% (inactive)
O=C(CCc1ccc(S(=O)(=O)N2CCOCC2)cc1)Nc1ccc2ccccc2c1 | -9.83% (inactive)
C/C(=N\NS(=O)(=O)c1ccc(Cl)cc1)c1ccc(NC(=O)c2ccco2)cc1 | -65.3% (active)
CN(C(=O)c1c(Cl)cnn1C)C12CC3CC(CC(C3)C1)C2 | -18.8% (inactive)
CCC(C)c1ccc2oc(-c3ccc(NC(=O)c4cc5ccccc5o4)cc3)nc2c1 (stereo not drawn) | -17.9% (inactive)
O=C(Nc1cc(Cl)ccc1N1CCOCC1)c1ccc(N2CCCC2=O)cc1 | -3.06% (inactive)
COc1cc2[nH]c(=S)n(Cc3ccc(F)cc3)c(=O)c2cc1OC | -63.8% (active)
Cc1ccc(C)c(N2CCN(C(=O)CN3C(=O)COc4ccc(S(=O)(=O)N5CCCCCC5)cc43)CC2)c1 | -10.9% (inactive)
Cc1ccc(C(=O)NNC(=O)OC(C)(C)C)c(Cl)c1 | -10.9% (inactive)
Oc1ccccc1-c1nc2ccc(Cl)cn2c1Nc1ccc2c(c1)OCCO2 | -5.59% (inactive)
Cc1ccccc1CNC(=O)CSc1nnc(C)c2c(C)n(-c3ccccc3)nc12 | -3% (inactive)
COc1ccc(-c2cn3nc(N4CCC(C(=O)Nc5cccc(C)c5C)CC4)sc3n2)cc1 | 0% (inactive)
COc1ccc(N2CCC(CNC(=S)Nc3c(C)cccc3C)C2)cc1 (stereo not drawn) | 0% (inactive)
CCCOC1CCCN(C(=O)c2cc(COc3cncc(Cl)c3)on2)C1 (stereo not drawn) | 45.7% (inactive)
O=C(Cn1cc(SCc2ccccc2)c2ccccc21)N1CCCCC1 | -27.6% (inactive)
COc1ccccc1/C=C1\SC(=O)N(CCC(=O)N(C)C2CCS(=O)(=O)C2)C1=O (stereo not drawn) | -7.61% (inactive)
COc1cccc(CNC(=O)Cn2ncn3c(cc4ccccc43)c2=O)c1 | 44.2% (inactive)
Cc1c(CNC(C)c2ccccc2)c(C(=O)O)c(C)n1Cc1c(F)cccc1Cl (stereo not drawn) | -11% (inactive)
O=C1CCC([N+](=O)[O-])C(c2ccccc2Br)N1 (stereo not drawn) | -6.17% (inactive)
CNc1nc(SC)nc(N(C#N)CC(=O)OC)n1 | 81.6% (inactive)

SMILES | activity change, negative = inhibition
COc1cccc(-c2cc(C(=O)Nc3ccc(C)cc3)[nH]n2)c1 | 11.2% (inactive)
Cc1cccc(N(C)C(=O)CS(=O)(=O)c2cccc3nsnc23)c1 | -14.6% (inactive)
CCOC(=O)c1c(S(=O)(=O)N2CCC(C(=O)NCc3ccccc3OC)CC2)c(C)n(C)c1C | 9.09% (inactive)
COc1ccc(C(C)(C)C)cc1NC(=O)CN(C)C1=NS(=O)(=O)c2ccccc21 | 6.84% (inactive)
CC1CCN(S(=O)(=O)c2ccc3c(ccn3CCC(=O)NCc3ccc(N(C)C)cc3)c2)CC1 | 5.8% (inactive)
CCC(C)(C)n1nnnc1C(c1ccc(OC)c(OC)c1)N1CCN(C(=O)c2ccco2)CC1 (stereo not drawn) | -20.3% (inactive)
COc1cc(-c2cc3n(C)c(C)c(CCC(=O)Nc4ccc(F)cc4)c(=O)n3n2)cc(OC)c1OC | -22.9% (inactive)
Cc1oc2ccc(O)c(CN3CCC(C)CC3)c2c1C(=O)Nc1ccccc1 | -68.4% (active)
Cc1c(Cl)cccc1NC(=O)C1CCCN(C(=O)c2cnn(-c3ccccc3)c2-n2cccc2)C1 (stereo not drawn) | -29.6% (inactive)
Cn1cc(/C=C/c2nc3ccccc3c(=O)n2-c2ccccc2)c2ccccc21 | 31.9% (inactive)
O=C(Cn1c(=O)nc(-c2ccccc2)c2cc(Cl)ccc21)NCc1ccc(Cl)cc1 | 4.55% (inactive)
CCCN(CCC)CCCNC(=O)Cn1ncc2c3ccccc3n(Cc3ccccc3)c2c1=O | -11.9% (inactive)
CCOc1ccc(C2C(C(=O)Nc3ccc(Cl)cc3)=C(C)Nc3nc(C(F)(F)F)nn32)cc1 (stereo not drawn) | -84.1% (active)
CN(CCNC(=O)c1cc2c(-c3ccccc3F)nn(C)c2s1)C1CCCCC1 | -6.98% (inactive)
CCc1ccc(S(=O)(=O)c2nnn3c2nc(N2CCN(CC)CC2)c2sccc23)cc1 | 9.37% (inactive)
COc1ccccc1NC(=O)CN1C(=O)c2ccccc2Sc2ccc(C(=O)N3CCCC3)cc21 | 14.4% (inactive)
CC(=O)c1ccc(NC(=O)CSc2c(C(C)C)cnc3c2c(=O)n(C)c(=O)n3C)cc1 | -7.7% (inactive)
CCOC(=O)c1c(NC(=O)COc2cc(C)ccc2C(C)C)sc(C)c1C | 12.8% (inactive)
COc1ccc(OC)c(NC(=O)C2(C)CCN2C(=O)Cc2ccccc2)c1 (stereo not drawn) | -33.9% (inactive)
Cc1cc(C(=O)COc2ccccc2Cl)c(C)n1C1CC1 | -67.2% (active)
COc1cc2c(cc1NC(=O)CN1CCN(S(=O)(=O)c3ccc(F)cc3)CC1)oc1ccccc12 | 63.3% (inactive)
COc1ccc(N2CCN(S(=O)(=O)CCNC(=O)C34CC5CC(CC(C5)C3)C4)CC2)cc1 | -36.2% (inactive)

SMILES | activity change, negative = inhibition
CCOc1cc(C(=O)OCC(=O)Nc2cccc(C)c2)ccc1OCC(=O)N1CCOCC1 | -3.23% (inactive)
O=C(c1ccc2c(c1)OCO2)N1CCNc2ccccc2C1 | -3.54% (inactive)
CCOc1cc(-c2cc(-c3ccc(NC(C)=O)cc3)nc(N)c2C#N)ccc1O | -70.4% (active)
Cc1ccc(Cl)cc1NC(=O)CSc1nc2ccccc2nc1Cc1ccccc1 | 36.7% (inactive)
O=C(N/N=C/c1ccc(Br)o1)c1cncc(Br)c1 | -102% (active)
COCCCn1c(C(=O)NC2CCCCC2)cc2c(=O)n3cccc(C)c3nc21 | 1.95% (inactive)
COc1ccc(OCC(O)CNC(=O)Nc2ccc(Cl)cc2)cc1 (stereo not drawn) | -6.88% (inactive)
CCC(C)NCC(=O)Nc1ccc([N+](=O)[O-])cc1C(=O)Nc1ccccc1F (stereo not drawn) | 20.4% (inactive)
COc1ccccc1C(=O)COC(=O)CNS(=O)(=O)c1ccc(NC(C)=O)cc1 | 5.34% (inactive)
CCOC(=O)C1=C(C)NC(SC)=NC1c1ccccc1 (stereo not drawn) | -75.9% (active)
COc1ccc(NC(=O)CSc2nc3ncccc3[nH]2)c(OC)c1 | 9.48% (inactive)
O=C(C[C@H]1C/C=C\C[C@@H](NC(=O)OCC2c3ccccc3-c3ccccc32)C(=O)O[C@@H](c2ccccc2)CNC1=O)N[C@H](CO)Cc1ccccc1 | -86.9% (active)
CC1C(c2ccccc2)=[N+]([O-])C2(CCCC2)N1O (stereo not drawn) | 21.7% (inactive)
Cc1cccc(OCCSc2nc3ccc(NC(=O)COc4ccccc4C)cc3s2)c1 | -12.2% (inactive)
CC(C)NC(=O)c1nn(-c2ccccc2F)nc1CO | -26.3% (inactive)
Cc1ccccc1OCC(=O)Nc1c(C(=O)Nc2ccccc2F)oc2ccccc12 | 11.7% (inactive)
Cc1noc(C)c1CSCC(=O)N(CCC(C)C)c1c(N)n(Cc2ccccc2)c(=O)[nH]c1=O | 4.61% (inactive)
CCC(C)N1C(=O)S/C(=C/c2ccc(Sc3nc4ccccc4[nH]3)o2)C1=O (stereo not drawn) | -91.5% (active)
CN(C)CCCn1c(-c2ccc(Cl)cc2)csc1=Nc1ccccc1 | -19.8% (inactive)
CCCCCc1c(-c2ccc(OC)c(OC)c2)ncn1CCc1ccccc1OC | -102% (active)
O=C(COC(=O)C1(c2ccc(F)cc2)CCCC1)N1CCNC1=O | -24.2% (inactive)
COc1cc(/C=C/C(=O)N2CCc3ccccc3C2)cc(OC)c1OC | 84.9% (inactive)

SMILES | activity change, negative = inhibition
O=C(c1ccc2c(c1)N(Cc1ccc(Cl)cc1)C(=O)c1ccccc1S2(=O)=O)N1CCCCC1 | -15.9% (inactive)
CCC1(CC)NC(=O)N(CC(=O)OCC(=O)c2cc(C)c(C)cc2C)C1=O | -15.3% (inactive)
O=C(Nc1nnc(S(=O)(=O)N2CCCc3ccccc32)s1)c1cccc(F)c1 | -22.4% (inactive)
C/C(N)=C(/C#N)C(=O)COC(=O)CNS(=O)(=O)c1ccc(C)cc1 | -80.1% (active)
COC(=O)C[C@@H]1C=C[C@@H](NC(=O)c2cccnc2)[C@@H](CO)O1 | -9.71% (inactive)
COc1ccc(S(=O)(=O)Nc2cc(C)on2)cc1NC(C)=O | 61.3% (inactive)
CCSc1ccccc1C(=O)NCc1ccc(OC)cc1 | -19.4% (inactive)
CC(C)c1ccc(NC(=O)C2CCN(c3nc(-c4ccc(C(C)C)cc4)no3)CC2)cc1 | -71.9% (active)
O=C(CCl)Nc1cccc(CP(=O)(c2ccccc2)c2ccccc2)c1 | -108% (active)
COc1cccc(/C=C/c2ccc3ccccc3n2)c1OC(C)=O | -95.1% (active)
CC12CCC(=O)N1C(C(=O)NCCN1C(=O)S/C(=C\c3ccccc3F)C1=O)CS2 (stereo not drawn) | -21.8% (inactive)
COc1ccc(C(CCN(Cc2ccc(OC)c(OC)c2)C(=O)CCl)c2ccccc2)cc1 (stereo not drawn) | -91.8% (active)
CC(=O)c1ccc(NC(=O)N[C@@H](Cc2ccccc2)C(=O)O)cc1 | 23.2% (inactive)
Cc1cc2c(cc1C)C(c1cccc(OC(C)C)c1)CC(=O)N2 (stereo not drawn) | -38.7% (inactive)
O=C(C1COc2ccccc2O1)N(Cc1cccnc1)c1nc2c(F)cc(F)cc2s1 (stereo not drawn) | 0% (inactive)
CCOc1ccccc1NC(=O)Cn1c2ncccc2c(=O)n1-c1ccc(C)c(C)c1 | -10.1% (inactive)
O=C(CSc1ncc(CO)n1Cc1ccc(Cl)cc1)NCc1ccc(F)cc1 | 0.963% (inactive)
CCC1OC(c2ccc([N+](=O)[O-])cc2)=Nc2ccccc21 (stereo not drawn) | 13.9% (inactive)
CCCS(=O)(=O)N1CCC(n2c(C(F)(F)F)nc3cccnc32)CC1 | -21.7% (inactive)
Cc1cc(C)c(C)c(S(=O)(=O)N[C@@H](C)C(=O)OC(C)C(=O)NC(N)=O)c1C (stereo partly drawn) | -14.5% (inactive)
CCOC(=O)Cn1c(=O)n(-c2ccccc2OC)c2nc(-c3cccc(F)c3)nc(C(N)=O)c21 | 1.14% (inactive)
CCN(CC(=O)Nc1c(F)cccc1F)C(=O)c1cnc(C)cn1 | -12.6% (inactive)
